The text below walks through data of PubChem BioAssay (NCATS).

Values joined by “and” are separate entries in the source; they are usually repeats but may differ in a detail not shown here. Equal entries are not always repeated. Inconclusive results are not listed. The source holds several records for some structures; these can differ, active in one and inactive in another. Active and inactive are the calls of the source. Unless noted, calls follow the shape of the dose curve; as a rule, active = well fitted curve in the direction sought with a large enough effect; inconclusive = small, poorly fitted or top-dose-only effect, or another doubt; inactive = no such curve, though single readings can be large; an effect the other way counts as inactive or inconclusive.

Assay [1] has as its target T1, Hexokinase-4 (Homo sapiens) + Glucokinase regulatory protein (Homo sapiens) (UniProt P35557+Q14397). Kind of assay: qHTS assay for inhibitors of recombinant human GCK-GKRP interaction: Diaphorase-coupled assay (AID 743205). An outline of the steps: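 GST-GCK (10 nM) with FLAG-GKRP (10 nM), 5 mM glucose and 0.4 mM ATP in pH 7.6 Hepes; compounds preincubated 20 min with substrate. G6PDH/diaphorase coupling converts resazurin to resorufin, read kinetically (ex 525/em 590 nm) for 30 min.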
Background: qHTS replaces the single test concentration by a dilution series.

Assay [2] concerns the target T1, Hexokinase-4 (Homo sapiens) + Glucokinase regulatory protein (Homo sapiens). Kind of assay: qHTS assay for inhibitors of recombinant human GCK-GKRP interaction: ADP-Glo assay (AID 743206).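 Also: plate controls were DMSO plus enzyme for no effect and no enzyme for full effect.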 In short, it runs like this:
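GST-GCK and FLAG-GKRP (15 nM each in the dispensed mix, with 2 uM S6P) react with 0.4 mM ATP and 5 mM glucose (final) in Hepes pH 7.6 for 60 min at room temperature. ADP is measured by ADP-Glo luminescence.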

Assay [3] shares this target. Nature of the assay: qHTS assay for inhibitors of recombinant human GCK-GKRP interaction: HTRF assay (AID 743207).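 Also: 0% = DMSO with GCK present and -100% = DMSO wells lacking GCK.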 An outline of the steps: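 GST-GCK and FLAG-GKRP (5 nM each) were combined with 2 uM S6P in pH 7.1 Hepes/MgCl2/KCl/DTT buffer, then compound and anti-FLAG XL665/anti-GST K antibodies were added. After 60 min at room temperature, HTRF 665/615 nm emission was read.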

Assay [4] in a line: qHTS Assay for Identifying Gametocytocidal Compounds (AID 743244). Also: potency is read from the fitted curve at half-maximal effect.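 As to max response: % is scaled to controls: 0 for no effect and ±100 for the full control effect; actives lower the fluorescent signal which means gametocytes are killed.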 Particulars: P. falciparum 3D7 stage III-V gametocytes, alamarBlue, 72 h; max response: stronger effect = lower value. An outline of the steps:
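A resazurin-based viability read-out was applied to mature P. falciparum gametocytes: 72 h compound treatment, then 24 h dye incubation, with falling fluorescence signalling gametocytocidal effect.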

A short description of assay [5]: qHTS profiling of the MIPE4 collection as inhibitors of Plasmodium falciparum (3D7) proliferation (AID 743344; call rule not given here). Conditions: P. falciparum 3D7 in erythrocytes, SYBR Green DNA fluorescence, 72 h; at 28.5 µM (top of the series) unless noted. An outline of the steps:
(§1)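 Erythrocytes infected with P. falciparum (0.3% parasitemia, 2.5% hematocrit) incubated with compounds 72 h at 37 C, 5% CO2. Lysis with saponin/Triton buffer containing SYBR Green I, overnight at room temperature in the dark; DNA fluorescence (485/535 nm) normalised to 0.29 uM artemisinin and DMSO.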

Assay [6] in a line: qHTS profiling of the MIPE4 collection as inhibitors of Plasmodium falciparum (DD2) proliferation (AID 743345; call rule not given here). Conditions: P. falciparum Dd2 in erythrocytes, SYBR Green DNA, 72 h; at 28.5 µM (top of the series) unless noted. In short, it runs like this:
as §1

A short description of assay [7]: qHTS profiling of the MIPE4 collection as inhibitors of Plasmodium falciparum (DD2) proliferation (Rep 2) (AID 743346; call rule not given here). Conditions: P. falciparum Dd2 in erythrocytes, SYBR Green DNA, 72 h; at 28.5 µM (top of the series) unless noted. An outline of the steps: as §1
Assay [8] in a line: qHTS profiling of the MIPE4 collection as inhibitors of Plasmodium falciparum (HB3) proliferation (AID 743347; call rule not given here;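 also: plate controls were DMSO vehicle wells for no effect and artemisinin wells for full effect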). Particulars: P. falciparum HB3 in erythrocytes, SYBR Green DNA, 72 h; at 28.5 µM (top of the series) unless noted. In short, it runs like this: as §1
Assay [9] in a line: High-throughput drug toxicity screening in the BPDCN cell line Gen2.2 (AID 1224824; call rule not given here;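 also: cells exposed to compounds for 48 h before reading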). Particulars: Gen2.2 BPDCN cells; at 45.8 µM (top of the series) unless noted. In short, it runs like this: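 Gen2.2 cells (500/well) in phenol red-free RPMI with 10% FBS were exposed to compounds for 48 h at 37 °C, 5% CO2. Viability was read by CellTiter-Glo luminescence and normalized to DMSO (100%) and 9.2 uM bortezomib (0%).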

Assay [10] can be described thus: High-throughput drug toxicity screening in the BPDCN cell line Cal-1 (AID 1224825; call rule not given here). Particulars: Cal-1 BPDCN cell viability, qHTS; at 45.8 µM (top of the series) unless noted. In short, it runs like this: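 500 Cal-1 cells/well, RPMI + glutamine + 10% FBS (phenol red-free); cpd added by pin tool; 48 h, 37C, 5% CO2; CTG 15 min RT, lumi read. Normalised: DMSO 100%, bortezomib 9.2 uM 0%.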

Assay [11] can be described thus: qHTS assay for measurement of the activity of small molecule inhibitors on Zika virus induced Caspase-3 activity in human iPSC derived neural progenitor cells (hNPCs) (AID 1224857). Also: nearly all actives have a fitted effect of over 65% in size. Also: potency is read from the fitted curve at half-maximal effect. In short, it runs like this:
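Quantitative HTS format: human iPSC neural progenitors, 1 h compound pretreatment, ZIKV 2 FFU/cell for 6 h at 37 C. Percent inhibition derived from luminescent caspase-3/7 signal between uninfected and infected controls.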

A short description of assay [12]: qHTS assay for measurement of the activity of small molecule inhibitors on Zika virus induced Caspase-3 activity in human astrocytoma cells (AID 1224859). Also: potency is read from the fitted curve at half-maximal effect. An outline of the steps: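 Readout is luminescence from Caspase-Glo 3/7 added after a 6 h ZIKV infection (2 FFU/cell) of compound-pretreated (1 h) SNB-19 cells; data expressed as % inhibition versus uninfected and infected wells.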

Assay [13] is described as follows: qHTS Screen of the MIPE 4.0 Collection Against Ewings Sarcoma (RDES) (AID 1259252). Also: nearly all actives have a fitted effect of over 35% in size. Also: potency is read from the fitted curve at half-maximal effect. An outline of the steps:
(§2)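 CellTiter-Glo luminescence after 48 h compound exposure (titration) gave viability; percent activity used DMSO-treated cells as no inhibition and medium-only wells as full inhibition. Cells grown in RPMI/5% FBS, dosed 4 h post-seeding.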

Assay [14] can be described thus: qHTS Screen of the MIPE 4.0 Collection Against Ewings Sarcoma (TC71) (AID 1259253). Also: nearly all actives have a fitted effect of over 40% in size. Also: potency is read from the fitted curve at half-maximal effect. In short, it runs like this: as §2
Assay [15] is described as follows: qHTS profiling for inhibitors of Plasmodium falciparum (3D7) proliferation (AID 743322).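 Also: infected erythrocytes exposed to compound for 72 h before lysis; 100% = DMSO vehicle wells and 0% = 0.29 µM artemisinin.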 Particulars: P. falciparum 3D7 proliferation; at 28.7 µM (top of the series) unless noted. An outline of the steps:
as §1

Assay [16] can be described thus: qHTS profiling for inhibitors of Plasmodium falciparum (DD2) proliferation (AID 743323; call rule not given here). Particulars: lower = more inhibition; at 28.7 µM (top of the series) unless noted. An outline of the steps: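 Parasite proliferation measured via DNA-dye fluorescence, as uninfected erythrocytes lack DNA. Cultures at 0.3% parasitemia and 2.5% hematocrit incubated 72 h with compound; signal scaled between vehicle and 0.29 uM artemisinin wells.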

Assay [17] can be described thus: qHTS assay for small molecule agonists of the antioxidant response element (ARE) signaling pathway measured by Nrf2-dependant transcriptional activity - cell viability counter screen (AID 720653; active = well fitted curve in the direction sought with a large enough effect in the repeat runs; an effect the other way counts as inactive or inconclusive; also: % is scaled to controls: 0 for no effect and ±100 for the full control effect). Particulars: ARE-bla HepG2 viability, CellTiter-Glo ATP luminescence, 16 h; max response: stronger effect = lower value. An outline of the steps: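 Cytotoxicity counter screen: intracellular ATP quantified by CellTiter-Glo luminescence in the same ARE-bla HepG2 plates, after 16 h compound exposure and a 2 h beta-lactamase substrate step.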

Assay [18] can be described thus: qHTS assay for cell viability of HEK293 cells (AID 743288). Also: % is scaled to controls: 0 for no effect and ±100 for the full control effect; nearly all actives have a fitted effect of over 50% in size. Particulars: ATP luminescence (CellTiter-Glo), 18 h; max response: stronger effect = lower value. An outline of the steps: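 Parental HEK293 cells were seeded at 2,000 cells/well, rested at least 5 h at 37 C, then exposed to compounds in DMSO for 18 h at 37 C. Viability was read as ATP-dependent luciferase luminescence after 30 min at room temperature.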

A short description of assay [19]: qHTS assay for cell viability of the p53RE-bla HCT-116 cell line (AID 743292). Also: % is scaled to controls: 0 for no effect and ±100 for the full control effect; nearly all actives have a fitted effect of over 55% in size. In short, it runs like this: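 In this qHTS counter-screen, metabolically competent p53RE-bla HCT-116 cells were counted via their ATP content. Compounds were applied for 16 h at 37 C and luciferase-coupled luminescence was measured.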
A short description of assay [20]: qHTS Screen of the MIPE 4.0 Collection Against Ewings Sarcoma (EW8) (AID 1259255).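 Also: 100% = DMSO-treated cells and 0% = medium-only wells without cells; nearly all actives have a fitted effect of over 35% in size.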 In short, it runs like this: as §2

T1 sequence (P35557 whole entry, looked up): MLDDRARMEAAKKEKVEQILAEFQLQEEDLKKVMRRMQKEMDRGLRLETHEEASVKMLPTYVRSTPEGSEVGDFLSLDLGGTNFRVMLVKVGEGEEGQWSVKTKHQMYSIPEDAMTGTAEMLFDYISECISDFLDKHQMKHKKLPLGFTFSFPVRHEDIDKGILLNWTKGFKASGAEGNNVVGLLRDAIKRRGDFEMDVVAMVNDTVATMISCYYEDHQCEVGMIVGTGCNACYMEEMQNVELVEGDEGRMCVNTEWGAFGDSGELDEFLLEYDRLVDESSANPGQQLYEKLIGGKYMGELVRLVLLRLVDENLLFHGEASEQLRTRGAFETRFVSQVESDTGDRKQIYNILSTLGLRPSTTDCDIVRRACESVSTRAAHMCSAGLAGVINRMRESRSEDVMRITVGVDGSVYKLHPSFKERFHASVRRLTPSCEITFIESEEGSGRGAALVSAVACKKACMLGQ
T1 sequence (Q14397 whole entry, looked up): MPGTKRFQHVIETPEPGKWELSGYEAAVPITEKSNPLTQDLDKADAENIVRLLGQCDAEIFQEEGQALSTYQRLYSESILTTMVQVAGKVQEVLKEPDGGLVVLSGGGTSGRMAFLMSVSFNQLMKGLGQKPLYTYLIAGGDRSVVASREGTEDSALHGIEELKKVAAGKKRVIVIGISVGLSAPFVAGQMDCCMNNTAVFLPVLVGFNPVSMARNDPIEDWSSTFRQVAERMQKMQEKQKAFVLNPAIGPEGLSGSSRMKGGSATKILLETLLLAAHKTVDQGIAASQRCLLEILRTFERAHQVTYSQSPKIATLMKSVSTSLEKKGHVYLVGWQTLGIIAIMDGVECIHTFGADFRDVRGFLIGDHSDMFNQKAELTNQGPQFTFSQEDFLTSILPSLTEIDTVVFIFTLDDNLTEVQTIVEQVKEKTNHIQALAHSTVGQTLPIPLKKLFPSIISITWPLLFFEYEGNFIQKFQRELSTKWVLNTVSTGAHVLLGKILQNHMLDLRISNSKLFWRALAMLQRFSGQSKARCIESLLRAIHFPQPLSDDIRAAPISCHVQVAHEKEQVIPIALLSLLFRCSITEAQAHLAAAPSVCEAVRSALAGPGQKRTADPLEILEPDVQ

For `NCCCCNCCCN`, the result in assay [1], in assay [2] and in assay [3] was inactive. Also, the max response in assay [4] was 11.2% (inactive). Moreover, in [5], the parasite growth, % of DMSO control is 161%. The same compound returned a parasite growth remaining, % of DMSO control (lower = more inhibition) in assay [6] of 95.4%. In assay [7], this compound registered a parasite growth, % of control (lower = inhibition) of 90.4%. Besides, the growth, % of control in [8] was 577%. Further, in assay [9], the cell viability, % of control (lower = more cytotoxic) amounted to 3.46%. The viability (% of control) in assay [10] came out at 3.12%. Moreover, the Potency entry in [11], in assay [12], in assay [13] and in [14] was “inactive” throughout.

On to `COc1cc(Nc2c(C#N)cnc3cc(OCCCN4CCN(C)CC4)c(OC)cc23)c(Cl)cc1Cl`, for which the Potency in assay [4] is 3.55 µM (active); in assay [13], 3.32 µM (active); in assay [14], 18.7 µM (active). The remaining parasite growth % (stronger effect = lower value) in [15] is -0.245%. For the same compound, in assay [16], the activity, percent of control is 4.4%. This compound registered a parasite growth, % of DMSO control in assay [5] of 6.35%. In addition, the parasite growth remaining, % of DMSO control (lower = more inhibition) in assay [6] worked out at 10.9%. The compound further came in with a parasite growth, % of control (lower = inhibition) in assay [7] of 14.7%. The same compound registered a growth, % of control in [8] of 3.88%. Also, in assay [9], the cell viability, % of control (lower = more cytotoxic) came out at 5%. In [10], the viability (% of control) is 3.18%. For the same compound, the Potency entry in assay [11] and in assay [12] was “inactive” each time.

`CC(=O)Nc1ccc(O)cc1`: the max response in assay [17] was -1.61% (inactive) and -10.9% (inactive); in assay [18], -9.69% (inactive) and -0.289% (inactive). The Potency result in [19], in assay [11], in assay [12], in [13] and in [14] was “inactive” each time. Moreover, the cell viability, % of control (lower = more cytotoxic) in [9] was 105%. Further, in assay [10], the viability (% of control) was found to be 33.3%.

As to `COc1cc2nc(N3CCN(C(=O)C4CCCO4)CC3)nc(N)c2cc1OC` (stereo not given), the outcome in assay [1], in assay [2] and in assay [3] was inactive. For the same compound, the max response in [4] is -8.17% (inactive) and 12.4% (inactive). Moreover, the parasite growth, % of DMSO control in assay [5] is 30.8%. In assay [6], this compound yielded a parasite growth remaining, % of DMSO control (lower = more inhibition) of 76.4%. In assay [7], this compound came in with a parasite growth, % of control (lower = inhibition) of 46.2%. In addition, the growth, % of control in assay [8] came out at 11.3%. The cell viability, % of control (lower = more cytotoxic) in assay [9] came to 151%. Besides, the viability (% of control) in assay [10] stood at 88.2%. Moreover, the Potency result in assay [11] was “inactive and 13.2 µM (active)”; in [12] it was 14.8 µM (active). The Potency entry in assay [13] and in assay [20] was “inactive” throughout.
